Compound activity (PubChem)
Hsp90 block – displaces geldanamycin probe from tumor Hsp90. P07900. NCI-N417 lysate Hsp90, Cy3B-geldanamycin FP displacement. inhibition, % at 30 µM. 64,000 tested, 0.35% active;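 active means inhibition above 50%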;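 further: 0% = tracer plus lysate wells and 100% = tracer alone without lysate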
MMP13 inh – inhibitors of human MMP13; 65,000 tested, 0.07% active; AID 570; MMP-13 fTHP FRET cleavage, Mca fluorescence; P45452; inhibition, % at 4 µM;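 active means inhibition above the mean of compound-free control plate wells plus 3 SD, cut at about 14% in these data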;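 further: 0% = DMSO wells and 100% = wells with reference MMP-13 inhibitor after basal subtraction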
M1 agonist – M1 muscarinic receptor agonism | CHO-M1 cells, Fluo-4 calcium fluorescence, agonist mode; active compounds read high | B-score at 10 µM | 64,000 tested, 3% active;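 active means fluorescence rise, raw or as B-score row- and column-corrected plate score, outside the 99.7% band of its plate's samples, either direction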
Cdc25B block – inhibitors of human Cdc25B phosphatase; recombinant Cdc25B, OMFP fluorescence Ex485/Em525; inhibition, %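 (compounds tested at 10 µM final in the well)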; P30305; 65,000 tested, 0.1% active; in the data active means inhibition above about 50%
DUSP1 inh – human dual specificity phosphatase 1 inhibition | P28562 | recombinant MKP-1, OMFP hydrolysis fluorescence | inhibition, %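 (compounds tested at a single concentration somewhere between 10 and 100 µM)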 | 65,000 tested, 0.15% active | AID 374;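 active means inhibition above about 50%, limit read from the data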;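 further: 0% = DMSO max control wells and 100% = wells with enzyme stopped by NaOH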
Target sequence (P28562 whole entry, looked up): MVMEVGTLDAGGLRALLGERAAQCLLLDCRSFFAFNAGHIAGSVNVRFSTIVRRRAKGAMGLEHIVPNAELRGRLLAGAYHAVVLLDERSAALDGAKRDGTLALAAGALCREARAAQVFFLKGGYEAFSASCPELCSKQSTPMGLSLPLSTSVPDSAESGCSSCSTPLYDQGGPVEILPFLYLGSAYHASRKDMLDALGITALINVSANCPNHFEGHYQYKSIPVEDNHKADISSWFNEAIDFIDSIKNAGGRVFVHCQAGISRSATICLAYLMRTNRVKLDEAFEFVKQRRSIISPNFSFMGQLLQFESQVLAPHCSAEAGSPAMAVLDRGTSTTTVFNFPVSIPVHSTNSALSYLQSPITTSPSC
M1 antag – M1 muscarinic receptor (rat) antagonism; P08482; CHO-M1 cells, Fluo-4 calcium, ACh EC80 antagonist mode; active compounds read low; B-score at 10 µM; 64,000 tested, 3.4% active; AID 628;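 active means calcium fluorescence response, raw or row-and-column corrected B-score, differing from the plate sample mean either way at a set confidence level, mostly lower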
M1 antag confirm – M1 muscarinic receptor (rat) antagonism, confirmed | shares compounds with M1 antag | CHO-M1 cells, Fluo-4 calcium, ACh EC80 antagonism; active compounds read low | calcium response (max-min fluorescence) at 10 µM | 1,700 tested, 43% active | AID 677;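 active means calcium response below the same-plate mean of wells given acetylcholine alone at its 80%-effect dose, minus 3 SD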;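 further: raw fluorescence intensity difference in arbitrary instrument units and not normalized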
mGluR4 antag – acts on human mGluR4 in M1 antagonist selectivity test. fluorescence response (max-min) at 10 µM. CHO-mGluR4 calcium flux, Fluo-4 fluorescence, glutamate EC80; active compounds read low. AID 678. 1,700 tested, 0.9% active. shares compounds with M1 antag;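 active means fluorescence response below the plate's average for near-maximal glutamate wells, less 3 SD of those wells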;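 further: raw unnormalized fluorescence span taken in the window right after glutamate addition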
The depositor's hits bear a star; i = inactive; x = not tested or not shown. Compounds with a hit are over-represented: about 6.1% of the library has one in this group of screens.

SMILES	Hsp90 block	MMP13 inh	M1 agonist	Cdc25B block	DUSP1 inh	M1 antag	M1 antag confirm	mGluR4 antag
Cc1cc(NS(=O)(=O)c2cccs2)no1	-1	-2	-0.77	7	10	-0.11	x	x
NC(=O)NCC12CC3CC(CC(C3)C1)C2	-1	-2	0.55	4	6	-2.9*	668	248
CCc1cc2c(NCCN3CCCCC3)ncnc2s1	-3	0	0.5	1	-3	-4.3*	534*	196
COC(=O)c1ccc(CSc2nc(C)nc3c2c(=O)n(C)c(=O)n3C)o1	0	3	-0.098	-6	10	-2*	500*	242
Cc1nn(Cc2ccccc2Cl)c2sc(C(=O)NCCCn3ccnc3)cc12	-4	0	-1.3	-4	20	-7.9*	287*	186
COc1ccccc1C(=O)NC(C)C(c1cccs1)N1CCOCC1 (configuration not stated)	-2	2	-0.29	-7	3	-3.5*	656	249
CCOC(=O)c1nnn(-c2nonc2NC(C)=O)c1C	-2	-5	-0.32	-10	-7	-0.9*	574*	178
CC(CN1CCCCC1)OC(=O)c1ccc2c(c1)OCO2 (configuration not stated)	-14	-1	1.1	3	4	-2.7*	457	221
O=C(COC(=O)c1ccc2c(c1)OCO2)NC1CCS(=O)(=O)C1 (configuration not stated)	-2	-6	-0.8	-3	22	-0.034	x	x
CCC(=O)N(Cc1ccco1)c1nc(-c2ccccc2)cs1	-3	4	0.3	-12	-3	-0.083	x	x
CCOC(=O)Nc1ccc2c(c1)Sc1ccccc1N2C(=O)CCN1CCOCC1	-1	-4	1.4	-2	28	-3.5*	317*	257
CCSc1nc2c(c(=O)[nH]c(=O)n2C)n1CC(O)COc1ccccc1C (configuration not stated)	1	5	4.1	6	33	0.47	x	x
CCOC(=O)N1CCN(C(=O)CCc2ccc(S(=O)(=O)NCCc3ccccc3)cc2)CC1	-7	5	-0.73	-17	18	-1.5	x	x
COc1ccc2c(c1)Sc1ccccc1N2CCN(C)C	5	1	0.44	-5	-12	-8.6*	114*	247
CCOC(=O)CC(NC(=O)c1ccco1)c1ccccc1Cl (configuration not stated)	1	8	-0.65	19	-7	0.034	x	x
COc1ccc(NC(=O)N(CCCN(C)C)Cc2cc3cc(OC)ccc3[nH]c2=O)cc1	-3	-9	-0.21	-17	4	0.81	x	x
CCCCC(=NCCO)C1=C(O)C(C(=O)OC)C(C)(C)CC1=O (configuration not stated)	1	3	-0.035	1	2	-3.5*	674	202
O=c1[nH]c2cc3c(cc2cc1C(c1nnnn1C1CCCCC1)N1CCSCC1)OCCO3 (configuration not stated)	-8	-51	-1.9	18	7	0.0019	x	x
C=C(C)C(C)(C#CCN1CCCC1)OC(C)=O (configuration not stated)	-1	1	-1.3	-2	1	-1.5*	526*	182
CCOC(=O)CNc1c(-c2ccc(O)cc2)nc2ccccn12	6	-67	1.9	-11	-11	-0.13	x	x
Cc1ccc2nc3c(cc(C(=O)NCc4ccccc4)c(=N)n3CCCn3ccnc3)c(=O)n2c1	0	-255	0.18	12	-12	-4.2*	372	229
CCOC(=O)c1cnc(SCc2ccc(C)cc2)nc1N	-1	-2	0.94	-3	-7	0.8	x	x
CC1=CC(C)(C)N=C(Nc2ccc(C)cc2)S1	-4	2	-0.13	-16	-2	-5*	275*	218
c1cc(-c2nnc(-c3ccncc3)o2)ccn1	1	0	-1.3	-19	12	0.82	x	x
COc1ccc(-c2cc(=O)oc3cc(OCc4nn[nH]n4)ccc23)cc1	-2	-3	0.045	1	10	0.076	x	x
